Screening results (PubChem)
An excerpt weighted towards active compounds, which were near 2.3% of everything screened.
BCLXL inh: inhibitors of human Bcl-xL, primary screen, biochemical, fluorescence polarization, HTS. inhibition, % at 10.9 µM. GST-Bcl-xL / FITC-Bim BH3 peptide fluorescence polarization. 320,000 compounds, 0.7% hits;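 active = inhibition above the mean of all tested compounds plus 3 SD, cutoff set per campaign, cut at about 30% in these data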;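 also: 0% = DMSO wells and 100% = unlabeled Bim-BH3 peptide competitor; inhibitors lower millipolarization by displacing the labeled peptide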
Target sequence (Q07817 whole entry, looked up): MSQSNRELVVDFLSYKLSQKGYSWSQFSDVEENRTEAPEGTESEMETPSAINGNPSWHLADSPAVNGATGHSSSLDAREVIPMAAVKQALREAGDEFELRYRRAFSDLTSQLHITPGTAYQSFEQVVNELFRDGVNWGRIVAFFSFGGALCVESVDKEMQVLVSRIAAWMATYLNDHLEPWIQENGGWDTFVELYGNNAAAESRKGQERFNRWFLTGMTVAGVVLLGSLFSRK
GLD-1 RNA inh: GLD-1/TGE RNA complex disruptors, primary screen, biochemical, fluorescence polarization. Female germline-specific tumor suppressor gld-1 (Caenorhabditis elegans), Q17339. purified GLD-1 + fluorescein TGE RNA. inhibition, % at 5.96 µM. 320,000 compounds, 0.44% hits. AID 2280, 2010;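 active = percent inhibition above a per-plate cutoff, the plate mean of test compounds plus 3 SD, cut at about 30% in these data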;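 also: 0% = DMSO wells with GLD-1 and probe and 100% = wells lacking GLD-1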
Mcl1 Bid PPI: Mcl-1/Bid binding inhibitors, primary screen, biochemical, TR-FRET, 1536-well; TR-FRET Mcl-1/Bid-Dy647 peptide binding; 220,000 compounds, 0.97% hits; inhibition, % at 21.7 µM;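 active = compounds that cut the binding signal by more than half at the single screening dose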;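 also: His-tagged Mcl-1 with europium anti-His antibody binding Bid BH3 peptide; 0% = Mcl-1 plus peptide wells and 100% = peptide-only wells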
Target sequence (Q07820 whole entry, looked up): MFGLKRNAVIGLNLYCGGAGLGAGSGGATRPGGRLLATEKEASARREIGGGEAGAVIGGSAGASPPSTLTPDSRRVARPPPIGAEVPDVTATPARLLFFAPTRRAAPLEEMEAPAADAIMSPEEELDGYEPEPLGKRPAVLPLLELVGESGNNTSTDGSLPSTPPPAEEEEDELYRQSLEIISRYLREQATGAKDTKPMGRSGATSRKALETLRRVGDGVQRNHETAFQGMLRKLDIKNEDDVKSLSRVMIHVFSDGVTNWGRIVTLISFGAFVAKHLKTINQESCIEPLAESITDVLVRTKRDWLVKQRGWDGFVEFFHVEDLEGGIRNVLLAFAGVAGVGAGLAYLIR
Mcl1-Noxa inh: Mcl-1/Noxa binding inhibitors, primary screen, biochemical, TR-FRET, 1536-well | Induced myeloid leukemia cell differentiation protein Mcl-1 (Homo sapiens), Q07820 | TR-FRET Mcl-1/Noxa peptide binding, 2 h | inhibition, % at 21.7 µM | 220,000 compounds, 1.5% hits | AID 1022, 2008;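 active = compounds that cut the protein-peptide binding signal by more than 50% relative to plate controls in a single-dose test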;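 also: His-tagged Mcl-1 with rhodamine Noxa BH3 peptide and terbium anti-His antibody; 0% = Mcl-1 plus Noxa peptide wells and 100% = peptide-only wells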
MCL1-BIM inh: inhibitors of MCL1 binding to BIM-BH3, primary screen, biochemical, fluorescence polarization; Induced myeloid leukemia cell differentiation protein Mcl-1 (Homo sapiens), Q07820; GST-MCL1 / FITC-Bim-BH3 fluorescence polarization; inhibition, % at 10.9 µM; 320,000 compounds, 0.68% hits; AID 2057, 2009;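 active = inhibition above the mean inhibition of all tested compounds plus 3 SD, set per campaign, cut at about 40% in these data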;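 also: 0% = DMSO wells and 100% = unlabeled Bim-BH3 peptide control; higher means more loss of mP so more displacement of Bim peptide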
Mcl-1 Bim block: inhibitors of Bim peptide binding to Mcl-1, primary screen, biochemical, bead-based flow cytometry, multiplex; Bim peptide-Mcl-1 binding; 190,000 compounds, 0.1% hits; inhibition, % at 10 µM; in the data active = inhibition above about 40%;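 also: 0% = no compound tracer wells and 100% = peptide blocker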
Numbers without * were called inactive; x = no result given.

SMILES	BCLXL inh	GLD-1 RNA inh	Mcl1 Bid PPI	Mcl1-Noxa inh	MCL1-BIM inh	Mcl-1 Bim block
CC(=O)Oc1ccc(C(=O)[C@H]2[C@H]3C(=O)N(c4ccc(C)cc4)C(=O)[C@H]3[C@@H]3C=CC=NN32)cc1	29	38*	-49	13	25	1
Cc1cc(C2C(C#N)=C(N)OC3=C2C(=O)CCC3)c(C)s1 (centres undefined)	1	-1	-1	8	5	-2
CC(Sc1nc2c(c(=O)[nH]1)CCCC2)C(=O)Nc1ccc(Br)cn1 (centres undefined)	0	7	x	x	0	x
O=C1CC(=O)c2c1cccc2[N+](=O)[O-]	x	x	12	101*	x	x
Nc1nc(-c2cccs2)c(CC(=O)O)s1	2	-6	-48	30	-5	-1
O=C(Cn1cnc2ccccc2c1=O)Nc1ccc(S(=O)(=O)N2CCOCC2)cc1	3	3	-17	11	5	-2
O=S(=O)(NCC1CCCO1)c1ccc(S(=O)(=O)N(Cc2ccc(F)cc2)C2CCCCC2)cc1 (centres undefined)	-1	5	x	x	-1	x
N#C/C(=C\c1ccc([N+](=O)[O-])o1)C(=O)Nc1ccc(F)cc1	41*	29	-51	65*	28	1
CN(C)C(CNC(=O)C1CCN(C(=O)/C=C/c2ccccc2)CC1)c1ccccc1 (centres undefined)	-1	8	x	x	-5	x
O=C(NCc1ccco1)c1cccn2c(=O)c3cc4ccccc4cc3nc12	x	x	94*	47	x	3
Cc1ccc2nc(-c3ccc(NC(=O)CSCC(=O)O)cc3)sc2c1	10	-1	19	9	0	x
Cc1ccc(-c2nnc(SCC(=O)N/N=C/c3ccccc3C(=O)O)n2-c2ccccc2)cc1	1	-1	4	-1	-4	0
Cn1cc(Br)c(NC(=O)/C=C/C(=O)O)n1	2	2	18	67*	-1	x
Cc1cc(=O)n2nc(N3CCC(C(=O)NCCc4ccc(Cl)cc4)CC3)sc2n1	3	-1	x	x	-1	x
CC(NC(=O)c1cc2cc(Br)ccc2oc1=N)c1ccccc1 (centres undefined)	3	5	x	x	4	x
NC(=O)c1cc(N2C(=O)C=CC2=O)ccc1Cl	10	6	-54	68*	17	0
COc1ccc(OC)c(-c2nc(C(N)=O)c3[nH]c(=O)n(-c4ccc(F)cc4)c3n2)c1	3	4	66*	67*	-2	1
Cc1ccc2cc3c(N)c(C(=O)N4CCOCC4)sc3nc2c1	4	-5	-55	22	5	-3
Cc1ccc(/C=C2\SC(=S)N(Cc3ccccc3)C2=O)o1	2	-5	-29	90*	16	6
O=C1c2sc3nc4ccccc4n3c2C(=O)N1c1ccccc1Cl	4	-2	-17	62*	3	-12
CC(C(=O)Nc1cccnc1)N1C(=O)C2C3C=CC(C3)C2C1=O (centres undefined)	89*	-4	-22	-5	6	0
Cc1cc(O)c(C=O)c2c1C(=O)Oc1c(CO)c(O)c3c(c1O2)C(O)OC3=O (centres undefined)	48*	14	40	53*	103*	1
O=c1c2c(nc3cc(-c4cccc(F)c4)[nH]n13)CCC2	-3	-4	-25	15	-4	-1
O=C(c1ccc(S(=O)(=O)Nc2ccccc2Cl)cc1)N1CCOCC1	8	8	x	x	7	x
O=C(O)C1CCCCC1C(=O)Nc1nc(-c2ccc(Cl)s2)cs1 (centres undefined)	11	2	-114	71*	25	1
SMILES	BCLXL inh	GLD-1 RNA inh	Mcl1 Bid PPI	Mcl1-Noxa inh	MCL1-BIM inh	Mcl-1 Bim block
COc1ccc2c(c1)c1ccc3c(c1n2C)C(=O)C=CC3=O	x	x	33	102*	x	x
COc1ccc(CCNC(=O)c2cc3c(=O)n4ccccc4nc3n(Cc3ccco3)c2=N)cc1OC	15	0	x	x	12	x
C#CCOCCOCCOCCNc1nc(N2CCN(C(=O)[C@H](CCCCN)n3cc(CCCC)nn3)CC2)nc(N2CCN(C(=O)[C@H](Cc3ccc(O)cc3)n3cc(CCO)nn3)CC2)n1	5	-7	57*	45	15	-1
CC(/C=C1\SC(=S)N(NC(=O)c2ccccc2C)C1=O)=C\c1ccccc1	-8	-5	-46	18	-2	-1
CCN(CC)c1ccc(C=Nc2cccnc2Cl)c(O)c1	44*	28	x	x	51*	x
Cc1ccc2nc(-c3ccc(NC(=O)CCN4C(=O)c5ccccc5C4=O)cc3)sc2c1	-1	6	56*	49	-7	-2
O=C(c1nc2ccc(Cl)cn2c1CN1CCCC(CO)C1)N1CCc2ccccc2C1 (centres undefined)	8	7	x	x	6	x
O=C(COc1ccc(-c2nnco2)cc1)NC1CCCc2ccccc21 (centres undefined)	7	0	60*	10	1	5
O=C(Nc1ccc(N2CCCC2)c(Cl)c1)c1ccc([N+](=O)[O-])o1	x	x	-45	59*	x	-6
Cc1csc2ncnc(N3CCN(C(=S)Nc4ccc(F)cc4F)CC3)c12	11	-5	90*	11	10	x
CC(C)c1ccc2nc(SCC(=O)NCC3CCCO3)c(C#N)cc2c1 (centres undefined)	6	-10	x	x	10	x
COc1ccc(C(=O)Nc2cccc(-c3cc4ccccc4oc3=O)c2)cc1[N+](=O)[O-]	2	6	87*	56*	10	-1
Cc1cccc(C(=O)N[C@H](C(=O)OCc2cc(=O)n3c(n2)sc2ccccc23)C(C)C)c1	0	6	-27	69*	14	12
O=C1ON=C(c2ccccc2)/C1=C/c1ccc(O)cc1	0	-4	x	x	0	x
CCc1nc(Nc2ccc(N3CCN(C(C)=O)CC3)cc2)c2oc3ccccc3c2n1	6	4	33	85*	12	0
CCc1ccccc1C1=CC(=O)C[C@H](c2ccc(OC)cc2)C1	x	-1	x	x	x	x
COC(=O)C1=CO[C@@H](C)[C@H]2CN3CCc4c([nH]c5ccccc45)[C@@H]3C[C@H]12	2	8	x	x	-10	x
CC1=C(C#N)c2nc(N)c(C#N)c(C)c2/C1=C\c1ccc(OCC(=O)O)c(Cl)c1	37*	20	7	57*	33	x
Cc1nn(Cc2ccccc2)c(C)c1NC(=O)CSc1nc(C2CC2)nc2c1cnn2-c1ccccc1	0	10	63*	3	3	0
COC(=O)[C@]12C(=O)NC[C@H](CN1c1ccc(Cl)c(C)c1)N2C	x	2	x	x	x	x
